An excerpt weighted towards active compounds, which were near 5.8% of everything screened.
RORgamma inh: inhibitors of mouse ROR gamma transcriptional activity; P51450; Drosophila S2 Gal4-RORgamma UAS-luciferase reporter, 20 h; Potency, µM (doses to about 53.6 µM), for inactives: top-dose activity change, negative = inhibition, actives largely listed as inhibitors; actives 5.4% (n = 310,000); further: potency means the concentration at half of the fitted maximal effect; on the % scale 0 is the no-effect control and ±100 the full control effect; nearly all actives have a fitted effect of over 60% in size
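Luminescence from a UAS-regulated Photinus luciferase reporter in stably transfected Drosophila Schneider cells is measured; decreased signal marks ROR gamma inhibition. Fusion expression is induced by 700 uM copper sulfate for 20 hr.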
uPA generation: cell surface uPA generation inhibition; actives 0.31% (n = 330,000); AID 540303; cell surface uPA generation assay, qHTS; Potency, µM (top dose mostly 38.3 µM), without a hit: at the highest dose activity change, negative = inhibition, actives largely listed as inhibitors; active means well fitted inhibition curve with a large enough effect; inconclusive means small, poorly fitted or top-dose-only effect; inactive means no such curve, though single readings can be large or run the other way; tested in mouse RAW 264.7 cells; further: potency means the concentration at half of the fitted maximal effect; on the % scale 0 is the no-effect control and ±100 the full control effect; nearly all actives have a fitted effect of over 55% in size
TRPV1 potentiator: human TRPV1 potentiation | Q8NER1 | TRPV1-expressing cells, Fluo-8 calcium influx, capsaicin EC20 potentiation | potentiation, % at 8.33 µM | actives 0.02% (n = 320,000); in the data active means potentiation above about 80%; inconclusive means between about 30% and that limit; further: 0% is about no effect
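Cells expressing TRPV1 were dye-loaded with Fluo-8 and read kinetically: 10 s baseline, 3 min after compound (agonist portion), then 2 min after EC20 capsaicin (allosteric enhancer portion). Calcium-bound dye fluorescence at 480/520 nm.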
Gal4-VP16 FLuc: counter-screen for ROR gamma inhibitors: Gal4-VP16 reporter. Drosophila S2 Gal4-VP16 UAS-luciferase, luminescence, 20 h. Potency, µM (top dose mostly 53.6 µM), for inactives: at the highest dose activity, negative = inhibition, most hits filed as inhibitors. actives 3.5% (n = 310,000). AID 2546;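 further: Gal4-VP16 expression switched on by copper sulfate through the metallothionein promoter; potency means the concentration at half of the fitted maximal effect; on the % scale 0 is the no-effect control and ±100 the full control effect; nearly all actives have a fitted effect of over 50% in size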
TRPV1 ag: human TRPV1 agonism | Q8NER1 | TRPV1-expressing cells, Fluo-8 calcium influx, agonist mode | activation, % at 8.33 µM | actives 0.19% (n = 320,000) | AID 540275; in the data active means activation above about 80%; inconclusive means between about 30% and that limit; further: 0% is about no effect
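TRPV1-expressing cells were cultured overnight at 35.5C and loaded with Fluo-8 calcium dye for 40 to 90 min at room temperature. After a 10 s baseline, compound was added and calcium influx was read kinetically for 3 min (ex 480/em 520 nm).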
* hit, by the source's call; u = inconclusive; x = no result shown; ! = not active in a repeat; [ ] = another dose, or the depositor's remark. Unless noted, the call rests on the fitted dose curve; in most records, active means well fitted curve in the direction sought with a large enough effect; inconclusive means small, poorly fitted or top-dose-only effect, or another doubt; inactive means no such curve, though single readings can be large; an effect the other way counts as inactive or inconclusive.

SMILES | RORgamma inh | uPA generation | TRPV1 potentiator | Gal4-VP16 FLuc | TRPV1 ag
Cc1c2ccncc2c(C)c2c1[nH]c1ccccc12 | 10µM* | 0.89µM* | -10 | 5.6µM* | 15
O=c1[nH]sc2cc(F)ccc12 | 2.2µM* | -8% | -12 | 2.8µM* | 14
OC[C@H]1O[C@@H](n2cnc3cc(Cl)c(Cl)cc32)[C@H](O)[C@H]1O | u | x | x | 7.9µM* | x
CC(C)[C@H](CO)Nc1nc(Nc2cccc(Cl)c2)c2ncn(C(C)C)c2n1 | 14µM* | x | x | 0% | x
N#CCBr | 6% | x | x | -3% | x
O=[N+]([O-])c1ccc(-c2[se]c3ccccc3c2I)cc1 | 41% | x | x | 6% | x
O=C(CSC1c2ccccc2-c2ccccc21)N/N=C/c1ccc(C(=O)O)cc1 | -35% | 3% | 3 | -2% | 3
O=C(Cn1nc(-c2ccc(Cl)cc2)ccc1=O)N1CCC2(CC1)OCCO2 | -2% | -4% | 105* | -1%[10 µM] | 6
O=C1c2ccccc2-c2cccc3cccc1c23 | 24% | 8.9µM* | x | 4% | x
O=C(CSC1c2ccccc2-c2ccccc21)N/N=C/c1ccccc1O | 13µM* | x | 7 | 18µM* | 5
COc1ccc(CN2C(=O)NC(=O)/C(=C/c3ccc(OC)c(OC)c3OC)C2=O)cc1 | -41% | -2% | 9 | 1.3µM* | -8
CCCCn1cc[n+](C)c1 | u | x | x | -7% | x
O=C(Nc1nnc(-c2ccc3c(c2)CCCC3)o1)c1ccccc1 | 0.28µM* | 10µM* | 18 | 0.1µM* | 11
CCN1CCN(Cc2ccc(NC(=O)c3cc(NC(=O)c4cncc(-c5cccs5)c4)cc(OC)c3)cc2C(F)(F)F)CC1 | u | 42% | 4 | u | 1
COP(=O)(OC)O/C(=C\Cl)c1cc(Cl)c(Cl)cc1Cl | -15% | x | x | u | x
COc1cc(C(=O)NC(=S)N2C[C@H]3C[C@H](C2)c2cccc(=O)n2C3)cc(OC)c1OC | -42% | -3% | 2 | -5% | -1
CCCCC/C=C\C/C=C\C/C=C\C/C=C\CCCC(=O)N[C@H](C)CO | -3% | x | x | -10% | x
Cc1nc2ccccc2c(=O)n1-c1ccncc1 | 0% | 1% | 24 | 9% | 1
C=C1[C@@H](O)[C@H](Cc2ccccc2)N(Cc2ccccc2Br)S1(=O)=O | x | 10µM* | x | x | x
COC(=O)[C@@H]1C[C@@]2(O)[C@@H](O)[C@@H](O)[C@@H](O)C[C@H]2N1Cc1cccnc1 | -25% | x | x | -5% | x
CN[C@H]1C[C@H]2O[C@@](C)([C@H]1OC)n1c3ccccc3c3c4c(c5c6ccccc6n2c5c31)C(=O)NC4 | u | x | -16 | 6.3µM* | 18
N#CC(C#N)=NNc1ccc(OC(F)(F)F)cc1 | 1µM* | x | x | 0.35µM* | x
Cc1ccc(C)c(-n2c(C)nc3ccccc3c2=O)c1 | 24% | -29% | 11 | -9% | 1
CSc1ccccc1C(=O)C1CCCN(Cc2cccc(C)n2)C1 (centres undefined) | 4.5µM* | 4% | 11 | 20µM* | 1
O=C1C(Cl)=C(Cl)C(=O)C(Cl)=C1Cl | 4.5µM* | x | x | u | x
SMILES | RORgamma inh | uPA generation | TRPV1 potentiator | Gal4-VP16 FLuc | TRPV1 ag
CC1CC(C)C(=O)[C@H](C(O)CC2CC(=O)NC(=O)C2)C1 (some centres undefined) | 0.32µM* | x | x | 2% | x
O=C(N/N=C/c1cc(Br)c(Br)s1)c1ccncc1 | 0.56µM* | -9% | 8 | 1µM* | u
C=CCc1c(C)[nH]c(=S)c(C#N)c1C | 6.3µM* | -3% | 2 | u | 0
CCN(CC)CCCCN1c2ccccc2Oc2ccc(Cl)cc21 | -32% | x | x | -6% | x
CN1CCN(C(=O)COc2ccc(-c3nc4ccccc4s3)cc2)CC1 | 5µM* | x | -13 | 10µM* | 12
COc1cc(C)cc(CN2CC=C(c3ccccc3)CC2)c1O | 11µM* | -4% | 7 | u | 5
N#CC1c2ccccc2-n2nncc2CN1Cc1cc(Cl)cc(Cl)c1 (centres undefined) | x | 4.5µM* | x | x | x
CS(=O)(=O)Nc1cccc(C2=NN(C(=O)c3ccco3)C(c3cccs3)C2)c1 (centres undefined) | 9% | u | 9 | -4% | -2
CCc1ccc(N2NC(=O)/C(=C/C=C/c3ccco3)C2=O)cc1 | u | 5% | 8 | -23% | -3

Bioassay records: PubChem BioAssay, National Center for Advancing Translational Sciences (NCATS)
